# Measured values published in the supplement of paper PMC10037445.
# Whole data set: some 2,900 compounds, median “IRF Lucia reporter activity, fold change vs agonist alone” near 0.9, cut for the highest 2% near 2.8. The sample as a whole holds a higher share of the highest values than the screen did.
# Assays:
# [1] = tested on: RAW-Dual; assay: IRF Lucia reporter activity, fold change vs agonist alone; higher = enhanced IRF activity; conditions: library stock concentration (final ~1000-fold dilution): 10 mM, agonist: MPLA (TLR4) […]
# Procedure, shortened: (§1)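 RAW-Dual macrophages were seeded in DMEM at 50,000 cells/well in 384-well plates, given 50 nL of library stock by pin tool, and given a PRR agonist 1 h later. Plates were held at 37 °C, 5% CO2 for 20 hours, after which supernatant was read for IRF by QuantiLuc luminescence and for NF-κB by QuantiBlue absorbance at 620 nm. Reporter activity is expressed as fold change over wells that received agonist alone. A well was called cytotoxic when IncuCyte confluency fell below 70% of agonist controls in both mask sets.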
# [2] = tested on: RAW-Dual; assay: IRF Lucia reporter activity, fold change vs agonist alone; cytotoxicity flag (confluency mask): not cytotoxic; higher = enhanced IRF activity
# Procedure, shortened: as §1
# [3] = tested on: RAW-Dual; assay: IRF Lucia reporter activity, fold change vs agonist alone; cytotoxicity flag (confluency mask): cytotoxic (confluency <70% of control); higher = enhanced IRF activity
# Procedure, shortened: as §1
# [4] = cytotoxicity flag (confluency mask): not cytotoxic
# [5] = agonist: 3'3'-cGAMP (STING) 10 ug/mL
structure (smiles),measurement,setting,value
Cc1nc(Nc2ncc(C(=O)Nc3c(C)cccc3Cl)s2)cc(N2CCN(CCO)CC2)n1.Cl,IRF Lucia reporter activity,[1]; [4],0.77
Cc1nc(Nc2ncc(C(=O)Nc3c(C)cccc3Cl)s2)cc(N2CCN(CCO)CC2)n1.Cl (library stock concentration (final ~1000-fold dilution): 10 mM),IRF Lucia reporter activity,[2]; [5],0.0778
same,IRF Lucia reporter activity,[2]; agonist: LPS (TLR4) 0.1 ug/mL,1.07
C=C1CCN(C(C)C(O)(Cn2cncn2)c2ccc(F)cc2F)CC1 (stereo unspecified) (library stock concentration (final ~1000-fold dilution): 10 mM),IRF Lucia reporter activity,[3]; [5],1.25
same,IRF Lucia reporter activity,[3]; agonist: LPS (TLR4) 0.1 ug/mL,2.38
C=C1CCN(C(C)C(O)(Cn2cncn2)c2ccc(F)cc2F)CC1 (stereo unspecified),IRF Lucia reporter activity,[1]; cytotoxicity flag (confluency mask): cytotoxic (confluency <70% of control),2.14
CC(C)(C)NC(=O)c1cncn1C1CCN(c2ccc(-c3nnc(C(F)(F)F)o3)cn2)CC1 (library stock concentration (final ~1000-fold dilution): 10 mM),IRF Lucia reporter activity,[2]; [5],1.33
same,IRF Lucia reporter activity,[2]; agonist: LPS (TLR4) 0.1 ug/mL,3.77
CC(C)CC(NC(=O)CNC(=O)c1cc(Cl)ccc1Cl)B(O)O (stereo unspecified) (library stock concentration (final ~1000-fold dilution): 10 mM),IRF Lucia reporter activity,[2]; [5],1
same,IRF Lucia reporter activity,[2]; agonist: LPS (TLR4) 0.1 ug/mL,1.16
CC(C)CC(NC(=O)CNC(=O)c1cc(Cl)ccc1Cl)B(O)O (stereo unspecified),IRF Lucia reporter activity,[1]; [4],1.08
COc1ccc2c(OC3CC4C(=O)NC5(C(=O)NS(=O)(=O)C6CC6)CC5/C=C\CCCCN(C)C(=O)C4C3)cc(-c3nc(C(C)C)cs3)nc2c1C (stereo unspecified) (library stock concentration (final ~1000-fold dilution): 10 mM),IRF Lucia reporter activity,[2]; [5],1.04
same,IRF Lucia reporter activity,[2]; agonist: LPS (TLR4) 0.1 ug/mL,1.18
COc1ccc2c(OC3CC4C(=O)NC5(C(=O)NS(=O)(=O)C6CC6)CC5/C=C\CCCCN(C)C(=O)C4C3)cc(-c3nc(C(C)C)cs3)nc2c1C (stereo unspecified),IRF Lucia reporter activity,[1]; [4],1.05
Cc1ccc(/C(=C\CN2CCCC2)c2ccccn2)cc1.Cl.O,IRF Lucia reporter activity,[1]; [4],1.09
Cc1ccc(/C(=C\CN2CCCC2)c2ccccn2)cc1.Cl.O (library stock concentration (final ~1000-fold dilution): 10 mM),IRF Lucia reporter activity,[2]; [5],0.877
same,IRF Lucia reporter activity,[2]; agonist: LPS (TLR4) 0.1 ug/mL,0.728
CC(C)(O)c1cc(Nc2cc(Oc3cn(C4CC4)nc3C3CCOCC3)ccn2)ccn1 (library stock concentration (final ~1000-fold dilution): 10 mM),IRF Lucia reporter activity,[2]; [5],1.14
same,IRF Lucia reporter activity,[2]; agonist: LPS (TLR4) 0.1 ug/mL,1.53
NC1CCCN(c2c(/C=C3\SC(=O)NC3=O)cccc2-c2ccccc2)C1 (stereo unspecified),IRF Lucia reporter activity,[1]; [4],1.1
NC1CCCN(c2c(/C=C3\SC(=O)NC3=O)cccc2-c2ccccc2)C1 (stereo unspecified) (library stock concentration (final ~1000-fold dilution): 10 mM),IRF Lucia reporter activity,[2]; [5],0.968
same,IRF Lucia reporter activity,[2]; agonist: LPS (TLR4) 0.1 ug/mL,1.16
CS(=O)(=O)CCNCc1ccc(-c2ccc3ncnc(Nc4ccc(OCc5cccc(F)c5)c(Cl)c4)c3c2)o1.Cc1ccc(S(=O)(=O)O)cc1.Cc1ccc(S(=O)(=O)O)cc1,IRF Lucia reporter activity,[1]; [4],1.28
CS(=O)(=O)CCNCc1ccc(-c2ccc3ncnc(Nc4ccc(OCc5cccc(F)c5)c(Cl)c4)c3c2)o1 (library stock concentration (final ~1000-fold dilution): 10 mM),IRF Lucia reporter activity,[2]; [5],0.277
same,IRF Lucia reporter activity,[2]; agonist: LPS (TLR4) 0.1 ug/mL,1.43
CS(=O)(=O)CCNCc1ccc(-c2ccc3ncnc(Nc4ccc(OCc5cccc(F)c5)c(Cl)c4)c3c2)o1.Cc1ccc(S(=O)(=O)O)cc1.Cc1ccc(S(=O)(=O)O)cc1.O (library stock concentration (final ~1000-fold dilution): 10 mM),IRF Lucia reporter activity,[2]; [5],0.259
same,IRF Lucia reporter activity,[2]; agonist: LPS (TLR4) 0.1 ug/mL,2.46
CS(=O)(=O)CCNCc1ccc(-c2ccc3ncnc(Nc4ccc(OCc5cccc(F)c5)c(Cl)c4)c3c2)o1,IRF Lucia reporter activity,[1]; [4],1.6
CS(=O)(=O)CCNCc1ccc(-c2ccc3ncnc(Nc4ccc(OCc5cccc(F)c5)c(Cl)c4)c3c2)o1.Cc1ccc(S(=O)(=O)O)cc1.Cc1ccc(S(=O)(=O)O)cc1.O,IRF Lucia reporter activity,[1]; [4],1.8
CS(=O)(=O)CCNCc1ccc(-c2ccc3ncnc(Nc4ccc(OCc5cccc(F)c5)c(Cl)c4)c3c2)o1.Cc1ccc(S(=O)(=O)O)cc1.Cc1ccc(S(=O)(=O)O)cc1 (library stock concentration (final ~1000-fold dilution): 10 mM),IRF Lucia reporter activity,[2]; [5],0.264
same,IRF Lucia reporter activity,[2]; agonist: LPS (TLR4) 0.1 ug/mL,3.36
